Screens as filed in PubChem BioAssay.
Hits are enriched below; roughly 0.54% of the tested compounds scored in any of these assays.
C1s inh – complement C1s protease inhibitors, primary screen, biochemical, 10-compound mixtures; 62,000 tested, 0.16% active; AID 538, 2006; purified C1s, fluorogenic AMC substrate, pooled mixtures; mean inhibition % of two 10-compound mixtures (hits give high values), % at 5 µM (by protocol); Complement C1s subcomponent (Homo sapiens), P09871;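 active = inhibition above 20% in each of the two 10-compound mixture wells holding the compound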
Target sequence (P09871 16-437 limits assumed): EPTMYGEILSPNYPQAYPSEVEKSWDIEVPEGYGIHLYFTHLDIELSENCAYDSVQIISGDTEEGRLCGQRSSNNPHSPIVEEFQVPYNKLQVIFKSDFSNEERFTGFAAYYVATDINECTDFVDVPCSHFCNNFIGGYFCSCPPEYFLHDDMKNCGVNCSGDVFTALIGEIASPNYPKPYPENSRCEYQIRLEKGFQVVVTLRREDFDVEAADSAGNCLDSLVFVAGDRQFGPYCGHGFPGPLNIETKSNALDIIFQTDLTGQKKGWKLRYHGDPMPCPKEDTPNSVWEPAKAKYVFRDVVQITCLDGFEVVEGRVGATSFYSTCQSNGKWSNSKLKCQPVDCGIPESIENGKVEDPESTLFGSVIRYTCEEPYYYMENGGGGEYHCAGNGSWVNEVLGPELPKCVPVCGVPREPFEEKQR
Target sequence (P09871 438-688 limits assumed): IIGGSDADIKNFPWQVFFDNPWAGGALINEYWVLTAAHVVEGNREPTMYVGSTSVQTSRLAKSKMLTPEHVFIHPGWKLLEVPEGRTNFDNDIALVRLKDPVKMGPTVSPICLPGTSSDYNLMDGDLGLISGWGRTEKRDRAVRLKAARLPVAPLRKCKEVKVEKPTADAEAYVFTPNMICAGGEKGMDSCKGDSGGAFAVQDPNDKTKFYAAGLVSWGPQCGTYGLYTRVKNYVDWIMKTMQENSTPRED
CatG inh – human cathepsin G inhibitors, primary screen, biochemical, pooled compound mixtures, AMC fluorescence | 62,000 tested, 0.2% active | inhibition, % at 5 µM (by protocol) | purified enzyme, AMC-tetrapeptide fluorescence | P08311;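 active = inhibition above 20% in each of the two mixture wells holding the compound; inactive = inhibition of 20% or less in either well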
CatS block – inhibitors of human cathepsin S, biochemical, compound mixtures. AID 501, 2006. 62,000 tested, 0.06% active. P25774. recombinant cathepsin S, AMC dipeptide fluorescence, pooled mixtures. inhibition, %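 (tested at 5 µM per compound within 10-compound mixtures)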; in the data active = inhibition above about 32%, passing the limit was not always enough; inconclusive = no clear call, values can overlap the other calls
CatL block – inhibitors of human cathepsin L, biochemical | purified cathepsin L, fluorogenic substrate, fluorescence | inhibition, %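 (tested at 10 µM)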 | 58,000 tested, 0.17% active | Procathepsin L (Homo sapiens), P07711 | AID 460, 2006; in the data active = inhibition above about 45%
CatB block – human cathepsin B inhibitors, primary screen, biochemical, fluorogenic substrate | P07858 | purified cathepsin B, fluorescence | inhibition, %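 (tested at 10 µM)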 | 63,000 tested, 0.1% active | AID 453, 2006; in the data active = inhibition above about 21%
CatB mix inh – cathepsin B inhibitors from pooled compounds, primary screen, biochemical, compound mixtures, AMC fluorescence. P07858. Purified cathepsin B, AMC dipeptide fluorescence. inhibition, %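 (ten-compound pools at 5 µM per compound and 50 µM total)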. 62,000 tested, 0.06% active. AID 488, 2006; in the data active = inhibition above about 22%, passing the limit was not always enough; inconclusive = no clear call, values can overlap the other calls
Of the large screens only hits and unclear results are named; the others gave an inactive call.

Nc1nonc1-c1nc2ccccc2n1CC(=O)N1CCCCC1	CatL block 66, CatB block 81, CatB mix inh 86
C#CCOC(=O)c1ccccc1C(=O)n1nnc2ccccc21	C1s inh 47, CatG inh 39
O=C(O)CCCC(=O)N1CCN(C(c2ccccc2)c2ccccc2)CC1	none
CN(CC(=O)N1CC=C(c2ccccc2)CC1)S(=O)(=O)c1cnc[nH]1	none
Cc1sc(CO)c(Sc2ccccc2)c1C(=O)O	none
CC(C)CN(CC(C)C)S(=O)(=O)N1CCC(C(=O)NCc2ccc(F)cc2)CC1	C1s inh 24
CN(CCNC(=O)c1cc2c(=O)n(C)c3ccccc3c2n1C)Cc1ccccc1	CatS block 72 (no result: CatL block)
O=C(NCc1ccco1)C(c1cccs1)N(Cc1ccccc1)C(=O)Cn1nnc2ccccc21 (configuration not stated)	none
O=c1cc(-c2ccccc2)nc2nc(COc3ccccc3)[nH]n12	CatS block inconclusive
CC(=NCc1ccco1)c1c(C)[nH]n(-c2nc3ccccc3s2)c1=O	CatS block 46
COc1ccc(S(=O)(=O)NCCSCc2cccs2)cc1	none
Cc1ccc(CN2C(=O)CCC2C(=O)NCc2ccc(F)cc2)cc1 (configuration not stated)	none
Cn1c(C(=O)N2CCN(Cc3ccccc3)CC2)cc2c(=O)n(C)c3ccccc3c21	CatS block 51
O=C(CCSc1ccc(Cl)cc1)N1CCN(c2ncccn2)CC1	none
COc1cc(C)c(Br)cc1S(=O)(=O)N1CCCC1	none
CCCN(CCC)CCNC(=O)c1cc2c(=O)n(C)c3ccccc3c2n1C	CatS block 77
Cc1nnc(SCc2nnc(-c3ccc(Cl)cc3)o2)n1-c1ccccc1	none
COc1ccc(OC)c(NS(=O)(=O)Cc2ccccc2)c1	CatL block 73
CCSc1nc2ccccc2n1CC(=O)N1CCCCC1	CatL block 56
Cc1ccc(S(=O)(=O)NCCC(=O)NCCN2CCCCCC2)cc1	CatL block 64
N#Cc1nc(-c2ccco2)oc1NCCCn1ccnc1	none
Nc1nonc1C(=O)NCCNCc1cc(Br)ccc1OCc1ccccc1F	none
CCOC(=O)N1CCN(c2c(N3CCc4ccccc43)c(=O)c2=O)CC1	none
CCOC(=O)N1CCN(c2c(N3CCN(c4ccccn4)CC3)c(=O)c2=O)CC1	CatL block 86
O=c1oc(-c2cccc(S(=O)(=O)N3CCOCC3)c2)nc2ccccc12	CatG inh 49
CN(C)CCNc1nc2c(c(=O)[nH]c(=O)n2C)n1CC(O)COc1ccc(Cl)cc1 (configuration not stated)	CatL block 47
Cc1ccc(-c2csc(N3CCC(NS(=O)(=O)c4ccc5c(c4)OCCO5)CC3)n2)cc1	none
Cc1cnc(C(=O)Nc2cccc3ncccc23)cn1	none
Cc1nc(NC2=NCN(Cc3cccnc3)CN2)nc2c(C)cccc12	none
Cc1cnc(C(=O)Nc2ccccc2-c2ccc(C)o2)cn1	CatG inh 28
COCCNC(=O)C(c1ccccc1)N(C(=O)Cn1nnc2ccccc21)c1cccnc1 (configuration not stated)	none (no result: CatL block)
Cc1nn(C(=O)c2ccccc2)c2c1C(=O)CC(C)(C)C2	C1s inh 30, CatG inh 49
O=c1cc(-c2ccccc2)nc2nc(-c3ccccc3)[nH]n12	C1s inh 44
O=C(NCc1ccc(F)cc1)C1CCC(=O)N1CCc1ccccc1 (configuration not stated)	CatB block 42
COc1ccc2c(C=Nc3c(C)n(C)n(-c4ccccc4)c3=O)c(O)n(Cc3ccco3)c(=O)c2c1	none
COC(=O)c1ccccc1NC(=O)Cn1c(-c2nonc2N)nc2ccccc21	CatL block 66, CatB block 70, CatB mix inh 82 (no result: CatS block)
Cc1ccc2nc(C(O)C(O)c3nc4ccc(C)cc4[nH]3)[nH]c2c1 (configuration not stated)	CatL block 62
COc1ccc(OC)c(S(=O)(=O)N2CCN(c3c(C)cccc3C)CC2)c1	none
CC(C)NC(=O)Cn1c(SCC(=O)N2CCCCCC2)nc2ccccc21	none
Cc1ccc(CN(C(=O)Cn2nnc3ccccc32)C(C(=O)NCc2ccco2)c2cccs2)cc1 (configuration not stated)	CatB mix inh 23
Cc1c(NC(=O)C2CCCN2S(=O)(=O)c2ccccc2)c(=O)n(-c2ccccc2)n1C (configuration not stated)	none (no result: CatL block)
Cc1nnc(SCc2nnc(-c3ccccc3Br)o2)n1-c1ccccc1	CatL block 82
CC(C)c1ccc(NC(=O)CSc2nc3c(c(=O)[nH]2)CCC3)cc1	none (no result: CatL block)
Cc1nc(-c2cccc(S(=O)(=O)N3CCOCC3)c2)cs1	none
COCCN1C(=O)c2ccccc2C(C(=O)NCCCN2CCCC2=O)C1c1c[nH]c2ccccc12 (configuration not stated)	none
COc1ccc(N2CCN(CCCNS(=O)(=O)c3c(C)noc3/C=C/N(C)C)CC2)cc1	CatL block 75
CCOC(=O)N1CC=C2C(C#N)=C(N)C(C#N)(C#N)[C@H](c3ccccc3OCC)[C@H]2C1	C1s inh 64
O=S(=O)(Nc1ncnc2c1oc1ccccc12)c1ccc(Cl)s1	none
CCC12CCCN3CCC4(C(=C(C(=O)OC)C1)Nc1ccccc14)C32 (configuration not stated)	none (no result: CatL block)
Cc1nn(-c2nc3ccccc3n2Cc2ccccc2)c2c1C(=O)CC(C)(C)C2	none (no result: CatL block)
Nc1nonc1C(=O)NCCNCc1ccccc1OCc1ccccc1F	CatB block 23
COc1ccc(N2CCN(CC(=O)Nc3cc(C)on3)CC2)cc1	none
Cn1c(C(=O)NCCCN2CCCC2=O)cc2c(=O)n(C)c3ccccc3c21	none
CC(=O)Nc1nc2n(n1)C(c1ccc(F)cc1)C=C(c1ccccc1)N2 (configuration not stated)	CatL block 49
CCCn1c(N2CCN(CC(=O)c3c[nH]c4ccccc34)CC2)nc2c1c(=O)[nH]c(=O)n2C	none
Cc1ccc(S(=O)(=O)NCCNC(=O)CN2CCCC2)cc1	none
Brc1cnn(-c2nc(N3CCOCC3)nc(N3CCOCC3)n2)c1	none
CCN1CCN(C(=O)c2cc3c(=O)n(C)c4ccccc4c3n2C)CC1	none
O=c1oc(-c2cccnc2)nc2ccccc12	CatG inh 56 (no result: CatL block)
C=CCc1c(C)c(C#N)c2nc3ccccc3n2c1N1CCN(C)CC1	none (no result: C1s inh, CatG inh, CatS block, CatB mix inh)
Cc1c(NC(=O)C2Cc3ccccc3CN2C(=O)c2ccco2)c(=O)n(-c2ccccc2)n1C (configuration not stated)	C1s inh 21
CN(C)/C=N/c1nc2ccc3c(c2s1)CCCC3	none
CCn1c(=O)c(C2=NS(=O)(=O)c3ccccc3N2)c(O)c2ccccc21	none
